Screening data (PubChem BioAssay)
Only some compounds are listed: those with a hit (about 10% of all), similar ones and a draw of the others.
ELG1 repair inh: blocks ELG1-dependent DNA repair in HEK293T cells. HEK293T ELG1-luciferase reporter, luminescence, 16 h; DNA damage induced by 5-fluorouridine. Potency, µM (doses to about 46.1 µM), for inactives: at the highest dose activity change, negative = inhibition, usual class: inhibitors. 330,000 tested, 2.3% active. AID 504467; also: % is scaled to controls: 0 for no effect and ±100 for the full control effect; nearly all actives have a fitted effect of over 55% in size
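Step one: seed 2,000 cells per well. Step two: pin-transfer compound or DMSO alongside 5-fluorouridine. Step three: incubate 16 hr, 37 °C, 5% CO2. Step four: add ONE-Glo, wait 30 min, read luminescence.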
VP16 counter: inhibits Gal4-VP16 luciferase reporter, ROR gamma counter-screen; Drosophila S2 Gal4-VP16 UAS-luciferase, luminescence, 20 h; Potency, µM (doses to about 53.6 µM), for inactives: top-dose activity, negative = inhibition, most hits filed as inhibitors; 310,000 tested, 3.5% active;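 also: Gal4-VP16 expression switched on by copper sulfate through the metallothionein promoter; % is scaled to controls: 0 for no effect and ±100 for the full control effect; nearly all actives have a fitted effect of over 50% in size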
SW480 rerep: DNA re-replication induction in SW480 cells. SW480 DNA re-replication, Hoechst DNA content imaging, 48 h. Potency, µM (titrated, usually from 46.1 µM), without a hit: at the highest dose re-replication activation, hits mostly activators. 340,000 tested, 1.8% active; also: % of control where 0% means no effect; nearly all actives have a fitted effect of over 55% in size
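DNA re-replication was detected as more nuclei of elevated Hoechst intensity after 48 hr exposure to compound (23 nL pinned per well of 250 cells).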
MCF10A rereplic: induces DNA re-replication in MCF 10a normal breast cells. MCF 10A DNA re-replication, Hoechst nuclear intensity, 48 h. Potency, µM (highest dose often 46.1 µM), without a hit: top-dose activity, positive = re-replication, hits mostly activators. 350,000 tested, 2.9% active. AID 624296; also: % of control where 0% means no effect; nearly all actives have a fitted effect of over 50% in size
RORgamma inh: inhibitors of mouse ROR gamma transcriptional activity. 310,000 tested, 5.4% active. Drosophila S2 Gal4-RORgamma UAS-luciferase reporter, 20 h. Potency, µM (highest dose often 53.6 µM), for inactives: at the top dose activity change, negative = inhibition, usual class: inhibitors. AID 2551. P51450; also: % is scaled to controls: 0 for no effect and ±100 for the full control effect; nearly all actives have a fitted effect of over 60% in size
Target sequence (P51450 whole entry, looked up, the tested form may be a part): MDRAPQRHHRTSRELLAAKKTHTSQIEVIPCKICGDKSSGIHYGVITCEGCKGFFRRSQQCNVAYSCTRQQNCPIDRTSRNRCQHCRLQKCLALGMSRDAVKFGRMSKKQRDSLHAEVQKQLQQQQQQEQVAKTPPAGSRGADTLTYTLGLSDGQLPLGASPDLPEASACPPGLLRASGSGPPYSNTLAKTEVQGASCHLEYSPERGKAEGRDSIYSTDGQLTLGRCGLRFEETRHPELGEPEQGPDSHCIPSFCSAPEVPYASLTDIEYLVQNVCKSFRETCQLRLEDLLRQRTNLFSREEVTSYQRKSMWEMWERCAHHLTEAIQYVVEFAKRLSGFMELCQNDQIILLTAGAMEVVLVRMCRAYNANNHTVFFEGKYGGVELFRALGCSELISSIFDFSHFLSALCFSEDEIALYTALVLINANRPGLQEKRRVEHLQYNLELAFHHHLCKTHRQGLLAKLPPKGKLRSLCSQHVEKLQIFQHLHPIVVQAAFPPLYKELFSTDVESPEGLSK
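Using a luciferase readout, inhibitors were identified by reduced reporter activity in Drosophila cells coexpressing a copper-inducible Gal4–ROR gamma fusion and UAS-driven Photinus luciferase, incubated 20 hr after 700 uM copper sulfate.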
* marks the source's active call; other numbers are inactive results; u = inconclusive; x = no result given; [ ] = remark or other dose. Calls follow the shape of the dose curve; as a rule, active = well fitted curve in the direction sought with a large enough effect; inconclusive = small, poorly fitted or top-dose-only effect, or another doubt; inactive = no such curve, though single readings can be large; an effect the other way counts as inactive or inconclusive. Potency is read from the fitted curve at half-maximal effect.

SMILES	ELG1 repair inh	VP16 counter	SW480 rerep	MCF10A rereplic	RORgamma inh
C=CCN(CC=C)S(=O)(=O)c1ccc2nc(NC(=O)C(C)C)sc2c1	u	9.3%	u	8.2µM*	19.2%
Cc1ccc(CN2CCN(C/C=C/c3ccc(F)cc3)CC2CCO)o1 (configuration not stated)	-8.9%	1.2%	10.0%	5.2%	29.9%
CC(NC(=S)Nc1ccccc1C(F)(F)F)C1CC2CCC1C2 (configuration not stated)	-13.4%	10µM*	0.5%	-22.2%	3.16µM*
Cc1cc(C)cc(C(=O)NCC(=O)N2CCN(C(c3ccccc3)c3ccccc3)CC2)c1	-17.0%	10.9%	u	16.4µM*	33.5%
CCOC(=O)CC(=O)CSc1nc(-c2ccc3c(c2)OCO3)cc(C(F)(F)F)c1C#N	4.1%	u	u	6.31µM*	-34.8%
Cc1ccc(C2c3c(-c4ccccc4O)n[nH]c3C(=O)N2Cc2ccncc2)cc1 (configuration not stated)	-17.3%	-1.3%	18.4µM*	7.31µM*	-35.3%
NC(=O)/C=C\c1cn(-c2ccccc2)nc1-c1ccc2c(c1)OCCO2	16.4µM*	-6.8%	-0.4%	u	9.9%
Cc1[nH]n2c(=O)c3c(nc2c1-c1ccc(F)cc1)CCCC3	-9.9%	1.7%	-3.3%	-8.9%	-20.2%
OCCN(CCO)CC(O)COCCC12CC3CC(CC(C3)C1)C2 (configuration not stated)	9.7%	-8.0%	-0.6%	22.7%	0.7%
CC(NC(=O)C(=O)NCCN1CCN(C(=O)c2ccc([N+](=O)[O-])cc2)CC1)c1ccccc1 (configuration not stated)	u	0.0%	-5.5%	12.8%	1.3%
O=C(C1CCN(S(=O)(=O)c2cccc3cccnc23)CC1)N1CCN(c2ccc(Cl)cc2)CC1	18.4µM*	u	-8.1%	-17.7%	25.7%
COc1ccccc1C(=O)Nn1c(C)nc2ccccc2c1=O	-0.5%	-3.2%	0.7%	-0.7%	-15.9%
O=C1C(C=Nc2ccccc2O)=C(O)c2ccccc21	u	7.08µM*	u	5.17µM*	3.98µM*
O=C(Nc1cccc(NC(=O)c2ccco2)c1)c1ccc([N+](=O)[O-])cc1	11.6µM*	3.3%	-3.0%	1.0%	17.0%
CCc1ccc(C(=O)NNc2ccc(C)c(Cl)c2)cc1	18.3µM*	2.6%	13.5%	3.7%	44.5%
CCOc1ccccc1N1CCN(CC(=O)N(CC(C)C)c2c(N)n(CC(C)C)c(=O)[nH]c2=O)CC1	-2.8%	-4.2%	7.4%	0.7%	-18.1%
CCOc1cc(/C=C(\C#N)C(=O)Nc2cccc(C(=O)O)c2)ccc1OCc1ccc(Br)cc1	4.9%	16.4%	22.5%	7.6%	19.6%
C#CCOCCOCCOCCNc1nc(N2CCN(C(=O)[C@H](CCC(=O)O)n3cc([C@@H](N)[C@H](C)CC)nn3)CC2)nc(N2CCN(C(=O)[C@H](CCC(=O)O)n3cc([C@@H](N)CC(N)=O)nn3)CC2)n1	2.0%	x	-37.6%	u	x
Cc1ccc(-c2csc3ncnc(SCC(=O)c4ccc5c(c4)OCCO5)c23)cc1	-29.2%	5.2%	19.5%	14.4%	0.1%
COc1cccc(C2=Nn3c(nnc3-c3ccccc3C)SC2)c1	x	15.8µM*	x	x	u
COC(=O)N[C@@H](c1ccc(Br)cc1)C(C(=O)OC)C(=O)OC	x	9.9%	x	x	0.5%
CCO[C@@H]1OC(C(=O)NC2CC2)=C[C@H](c2coc3ccccc3c2=O)[C@H]1CCCO	x	x	-50.6%	0.8%	x
COc1ccccc1N(C)S(=O)(=O)c1ccc(C(=O)NC2CCCCC2)cc1	23.1µM*	x	-3.3%	14.6%	x
COc1ccccc1CN1CC(C(=O)NCCSc2nnnn2C)CCC1=O (configuration not stated)	-0.1%	5.4%	-9.3%	5.9%	-3.1%
O=C(/C=C/Sc1ccccc1)c1ccc(Cl)cc1	-11.5%	14.1µM*	17.0%	-1.6%	u
SMILES	ELG1 repair inh	VP16 counter	SW480 rerep	MCF10A rereplic	RORgamma inh
O=C1C=C(c2cc(C(F)(F)F)cc(C(F)(F)F)c2)C[C@@H](c2ccc(Cl)cc2)C1	2.2%	x	-6.3%[9.22 µM]	-4.7%	x
COc1ccc(C2OCC(C)([N+](=O)[O-])CO2)cc1 (configuration not stated)	x	x	-4.4%	-0.4%	x
C(=C\c1ccco1)/c1nc2ccccc2[nH]1	u	-10.5%	u	9.5%	-1.9%
CCN1CCN(C(=O)C2CCC(=O)N(Cc3cccc(C(F)(F)F)c3)C2)CC1 (configuration not stated)	6.1%	0.6%	-7.8%	-1.6%	4.6%
Cc1ccc(NC(=O)[C@H](Cc2c[nH]c3ccccc23)NC(=O)[C@@H]2Cc3ccccc3CN2)c(C)c1	56.4%	-13.4%	7.1%	u	-39.2%
CCOc1ccc(N(C)S(=O)(=O)c2ccc(C)c(C(=O)N3CCN(Cc4ccc5c(c4)OCO5)CC3)c2)cc1	16.4µM*	x	21.7%	u	x
O=C(COC(=O)c1ccc[n+]([O-])c1)Nc1c(Br)cc([N+](=O)[O-])cc1Br	-13.3%	4.4%	x	x	8.1%
CCOC(=O)c1ccc(S(=O)(=O)N2CCN(C)CC2)cc1	8.6%	-0.2%	-22.0%	5.17µM*	-5.2%
O=C1CN(C(=O)c2cccc([N+](=O)[O-])c2)CC(=O)N1	-9.5%	2.1%	2.1%	-14.8%	2.1%
CN(C)c1ncnc2c1ccn2C1OC(CO)C(O)C1O (configuration not stated)	x	x	14.6µM*	2.31µM*	x
COc1ccc(Sc2cc(C(F)(F)F)nc(-c3ccccn3)n2)cc1	u	11.2µM*	-5.6%	0.1%	3.98µM*
Cc1ccc(S(=O)(=O)N2CCN(C(=O)COC(=O)/C=C/c3ccccc3)CC2)c(C)c1	4.5%	x	0.9%	1.4%	x
CC(C)(C)NC(=O)C(c1ccncc1)N(Cc1ccco1)C(=O)c1ccc(-c2ccccc2)[nH]1 (configuration not stated)	u	17.8µM*	u	20.6µM*	7.08µM*
Nc1ccc2nc(SCc3ccc([N+](=O)[O-])cc3)sc2c1	-7.5%	-1.2%	-5.6%	-2.2%	14.1%
Cc1cc(-c2ccccc2)nc(Cl)c1C#N	10.7%	-2.6%	-3.4%	0.8%	6.4%
COc1ccccc1NC(=O)NCCCCc1ccccc1	3.0%	9.7%	u	16.0%	-16.2%
O=C1CSC(=Nc2cccc(Cl)c2Cl)N1Cc1cccnc1	-9.3%	2.3%	-83.1%	0.1%	1.6%
O=C(COC(=O)c1cccc(S(=O)(=O)N2CCN(c3ccccc3)CC2)c1)NCc1ccco1	-11.1%	10µM*	-4.6%	13.4%	8.91µM*
COc1ccc(NC(=O)CC2Sc3ncnn3C2=O)cc1 (configuration not stated)	-4.3%	u	2.7%	u	u
CC(c1ccccc1)c1nnc(NC(=O)c2ccc3c(c2)OCO3)s1 (configuration not stated)	u	0.9%	14.6µM*	u	u
NCCc1nnc(SCc2ccccc2Cl)o1	u	-9.5%	7.7%	2.8%	2.1%
O=C(NC(NNc1ccc([N+](=O)[O-])cc1)(C(F)(F)F)C(F)(F)F)c1ccccc1Cl	0.0%	7.1%	0.7%	u	36.7%
c1ccc(CN=C2NN=C(c3cc4ccccc4o3)CS2)cc1	u	20µM*	u	u	u
CCOC(=O)c1ccc(C(=S)N2CCCC2)cc1	-4.8%	-0.6%	6.0%	8.3%	-9.8%
Cc1nn(-c2ccc(F)cc2)c(Cl)c1/C=N/NC(=O)c1ccc(O)cc1	-5.8%	2.24µM*	2.7%	u	u
O=C(O)C1=C[C@H](C2CC2)C[C@H](OCCCCO)O1	15.3%	-1.8%	-5.6%	17.9%	-16.3%
C#CCOCCOCCOCCNc1nc(N2CCN(C(=O)[C@H]([C@@H](C)CC)n3cc(CCCN=C(N)N)nn3)CC2)nc(N2CCN(C(=O)[C@H]([C@@H](C)CC)n3cc(CCC(=O)O)nn3)CC2)n1	x	x	-2.1%[9.22 µM]	-5.5%	x
CC(C)CNC(=S)NNC(=O)c1csc2c1CCCC2	-15.5%	u	-0.3%	-6.0%	7.08µM*
